Rows were chosen to be rich in hits. Some 2.1% of all compounds tested hit in one or more screens of this group.
CCHFV vOTU inh: CCHFV vOTU protease inhibition | Pep-AMC fluorescence | inhibition, % at 11.5 µM | 370,000 tested, 0.55% active | AID 651958; in the data active means inhibition above about 30%
PfHsp40 rescue: compounds rescuing yeast from Plasmodium falciparum HSP40 toxicity; 340,000 tested, 0.68% active; growth rescue, % at 12.5 µM; AID 504582; S. cerevisiae expressing PfHsp40, growth rescue, ATP luminescence; in the data active means growth rescue above about 28%, passing the limit was not always enough;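 further: yeast W303a lacking pdr1 and pdr3 grown in galactose medium; growth measured after three days at 30 °C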
RN4220 kill: S. aureus RN4220 growth inhibition | 330,000 tested, 0.33% active | inhibition, % (test concentration not listed) | OD600, 16 h; in the data active means inhibition above about 85%
PrPC TRFRET: reduces human prion protein on the cell surface; cell surface PrPC, TR-FRET read-out; inhibition, % at 13.8 µM; 370,000 tested, 0.43% active; AID 720596; in the data active means inhibition above about 24%
PrP 5UTR inh: inhibition of PrP 5' UTR reporter expression; cell-based PrP 5' UTR mRNA reporter, plate reader; inhibition, % (no concentration beside the values); 340,000 tested, 0.35% active; AID 488862; in the data active means inhibition above about 52%
ugtP null kill: compounds lethal to S. aureus RN4220 ugtP deletion mutant | 330,000 tested, 0.54% active | growth inhibition, % (no concentration beside the values) | OD600 growth, 16 h; in the data active means growth inhibition above about 68%
Hits are given with their value; n = inactive; x = no result shown.

SMILES	CCHFV vOTU inh	PfHsp40 rescue	RN4220 kill	PrPC TRFRET	PrP 5UTR inh	ugtP null kill
Nc1nc(NCCOCCO)nc(N2CCCCCC2)c1[N+](=O)[O-]	n	n	n	n	n	94.5
CC(=O)N1C(Cc2ccccc2)C=C[C@]1(C)C(=O)NCCN1CCOCC1 (stereo partly specified)	x	x	n	x	x	n
CC(=O)c1cnc(Nc2ccccc2)s1	n	n	n	n	n	n
Cc1cccc(N2CCN(C(=O)c3ccc(CS(=O)Cc4cccc(Cl)c4)o3)CC2)c1C (stereo unspecified)	n	n	n	n	n	90.4
Cc1ccc2[nH]c(-c3cccc(F)c3)cc(=O)c2c1	n	n	n	n	60	n
CN1C(=O)C(C)(C)c2cc(S(=O)(=O)N3CCCC3C(=O)NCc3ccc(F)cc3)ccc21 (stereo unspecified)	n	n	n	n	n	n
CC(C)n1c(O)c(C2c3cc(Cl)ccc3Oc3[nH]c(=O)n(C(C)C)c(=O)c32)c(=O)[nH]c1=O (stereo unspecified)	x	281.3	n	x	n	n
CCCCN1/C(=C/c2cccc[n+]2C)Sc2cc(NC(C)=O)ccc21	n	n	n	n	n	n
COc1ccc([N+](=O)[O-])cc1NC(=O)Nc1ccccc1	n	n	95	n	n	83
C[C@@]12C(=O)N(Cc3ccco3)CC(=O)N1C1c3ccccc3OCC1C2c1ccccc1 (stereo partly specified)	x	x	n	x	x	n
CC1CN(C(C)CO)C(=O)c2cc(NC(=O)Nc3ccc4c(c3)OCO4)ccc2OC1CN(C)S(=O)(=O)c1cccs1 (stereo unspecified)	x	x	n	x	x	n
CCN(C[C@H]1N[C@@](Cc2ccccc2)(C(=O)OC)[C@H]2C(=O)N(Cc3ccccc3)C(=O)[C@@H]12)S(=O)(=O)c1ccc(OC)cc1	n	n	n	n	n	n
Cc1ccc(-c2csc3ncnc(N4CCN(S(=O)(=O)c5cccs5)CC4)c23)cc1	x	122.4	97.2	x	n	97.8
O=C(NN=Cc1ccccn1)c1ccco1	x	x	n	x	x	n
O=C1CCCc2cc3c(cc21)CCCC3	n	33	n	n	n	n
C=C(C)C(=O)Nc1cccc(C2=NOC3(C2)CC(C(N)=O)N(C(=O)C=CC=CC)C3)c1 (stereo unspecified)	x	x	n	x	x	n
COc1ccc(N2C(=O)CC(Sc3ncn[nH]3)C2=O)c(OC)c1 (stereo unspecified)	55	n	n	n	n	n
COc1cc(C(=O)NC2CCCCN(Cc3cccc(Cl)c3)C2=O)cc(OC)c1OC (stereo unspecified)	n	x	x	n	x	x
N#CC(c1ccc(Cl)cc1)c1nc2ccccc2nc1C(F)(F)F (stereo unspecified)	n	53	n	n	n	n
CCN(CC)C(=S)SSC(=S)N(CC)CC	n	n	n	n	n	99
O=[N+]([O-])c1ccc(/C=C/c2ccc3ccccc3n2)cc1	n	n	n	n	n	n
CCCCC(=NNC(=O)c1ccc(Br)o1)c1ccccc1	x	x	n	x	x	n
CCOC(=O)c1cnc2cc(-c3ccc(C)cc3)nn2c1-c1ccccc1	n	n	n	n	n	n
O=C(Nc1nc2cc3c(cc2s1)OCCO3)c1ccc([N+](=O)[O-])o1	n	n	n	n	n	88
Clc1ccc(OCCSc2ncccn2)c2ccccc12	n	n	n	n	n	96
SMILES	CCHFV vOTU inh	PfHsp40 rescue	RN4220 kill	PrPC TRFRET	PrP 5UTR inh	ugtP null kill
CC(=O)Nc1ccc(C(=O)N/N=C/c2cc(Br)cc(Br)c2O)cc1	n	n	x	n	n	x
O=C(Nc1ccc(F)c(Cl)c1)Nc1csc2ccccc12	n	n	100.0	n	n	100.2
Oc1c(Br)cc(Br)cc1C=Nc1nc2c(s1)CCCC2	x	x	n	x	x	n
CCOC(=O)[C@]12Cc3cc(C)ccc3[C@H]1N(C1CCCCC1)C(=O)c1cc(OC)ccc12	n	x	x	38.2	x	x
CC(=NNC(=O)c1nnn(-c2nonc2N)c1-c1cccs1)c1cccc(O)c1	x	x	n	x	x	n
O=[N+]([O-])c1cc(Br)c(Nc2ccccc2)c([N+](=O)[O-])c1	n	67	n	n	n	n
O=C(O)c1ccc(N/N=C/c2ccc(F)c(F)c2)cc1	n	147	x	n	n	x
CCCOc1cccc(-c2nn(-c3ccccc3)cc2/C=C(\C#N)C(=O)NCCCn2ccnc2)c1	n	45.2	n	n	n	n
O=C(NCc1ccccc1)c1cccc(COc2ccc3c(c2)CCC3)c1	n	n	n	n	n	n
CC(C)C(CN(N=O)C(Cc1ccccc1)CN(C)N=O)N(CCc1ccccc1)N=O (stereo unspecified)	x	x	n	x	x	n
CC(/C=C/c1cccc([N+](=O)[O-])c1)=NNC(=O)c1cccnc1	x	x	n	x	x	n
Cc1ccc(OC(=O)C2c3ccccc3Oc3ccccc32)cc1C	n	n	n	n	n	90.2

Compound activity: PubChem BioAssay, several laboratories
